Bioassay records: PubChem, several laboratories
This is a sample that favours compounds with a hit; in the whole collection about 2.8% have one here.
PP5 primary: PP5 phosphatase inhibitors, primary screen, biochemical, fluorescence. Serine/threonine-protein phosphatase 5 (Homo sapiens), P53041. purified PP5c, OMFP substrate fluorescence. inhibition, % at 6.7 µM. actives 0.18% (n = 320,000). AID 1987, 2009;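 active = inhibition above the campaign's mean inhibition across all tested compounds plus 3 SD, cut at about 9.5% in these data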;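 also: 0% = DMSO only and 100% = 100 µM cantharidin control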
PP1 counter: PP1-alpha phosphatase inhibitors, primary screen, counter-screen for PP5 inhibitor project, biochemical, fluorescence, OMFP substrate, single point. actives 0.9% (n = 320,000). Serine/threonine-protein phosphatase PP1-alpha catalytic subunit (Homo sapiens), P62136. inhibition, % at 6.7 µM. purified PP1alpha;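 active = inhibition above the mean inhibition of all tested compounds plus 3 SD, computed separately for each screening campaign, cut at about 15% in these data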
Target sequence (P62136 whole entry, looked up): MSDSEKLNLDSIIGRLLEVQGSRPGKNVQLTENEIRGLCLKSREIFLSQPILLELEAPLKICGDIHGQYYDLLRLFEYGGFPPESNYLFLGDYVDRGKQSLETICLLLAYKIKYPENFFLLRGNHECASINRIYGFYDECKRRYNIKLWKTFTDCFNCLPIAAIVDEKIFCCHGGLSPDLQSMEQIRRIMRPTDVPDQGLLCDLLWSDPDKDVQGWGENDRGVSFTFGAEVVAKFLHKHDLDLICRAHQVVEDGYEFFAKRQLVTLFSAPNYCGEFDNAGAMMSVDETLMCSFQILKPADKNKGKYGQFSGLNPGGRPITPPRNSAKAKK
GASC-1 inh: inhibitors of GASC-1 histone demethylase, primary screen, biochemical, fluorescence, DELFIA europium; Lysine-specific demethylase 4C (Homo sapiens), Q9H3R0; GST-JMJD2C(1-420) H3K9me3 demethylation; inhibition, % at 2.35 µM; actives 0.069% (n = 330,000); AID 2099, 2009;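 active = more than half of a compound's replicate wells show inhibition beyond 50%, single wells judged on their own value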;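 also: signal counts dimethyl H3K9 product captured on neutravidin plate; 0% = median of DMSO wells and 100% = 0.3 times that DMSO median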
NR1D1 modulator: modulators of Rev-erb alpha DNA binding, primary screen, biochemical, FITC-DNA, fluorescence polarization, uHTS; Nuclear receptor subfamily 1 group D member 1 (Homo sapiens), P20393; Rev-erbα–FITC-DNA binding, 90 min; activity, % at 10 µM; actives 0.79% (n = 370,000); AID 1259318, 2017;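 active = activity above about 14%, limit read from the data; passing the limit was not always enough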;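 also: 0% = DMSO wells with 35 nM protein and 100% = DMSO wells with 750 nM protein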
PG9 binder: binders of HIV-1 gp120 antibody PG9, primary screen, biochemical, TR-FRET | TR-FRET gp120-PG9 antibody binding | inhibition, % at 6.7 µM | actives 0.43% (n = 360,000) | AID 624416, 2012; in the data active = inhibition above about 8.5%
KLK7 zymogen act: proKLK7 zymogen activators, primary screen, biochemical, fluorescence intensity. actives 0.9% (n = 370,000). purified proKLK7, EDANS-DABCYL substrate fluorescence; 100% is mature enzyme control, 0% vehicle. AID 652039, 2013. Kallikrein-7 (Homo sapiens), P49862. activation, % at 7 µM;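 active = activation above the mean of all tested compounds plus 3 SD, computed per campaign excluding outliers beyond control limits, cut at about 13% in these data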
Target sequence (P49862 whole entry, looked up): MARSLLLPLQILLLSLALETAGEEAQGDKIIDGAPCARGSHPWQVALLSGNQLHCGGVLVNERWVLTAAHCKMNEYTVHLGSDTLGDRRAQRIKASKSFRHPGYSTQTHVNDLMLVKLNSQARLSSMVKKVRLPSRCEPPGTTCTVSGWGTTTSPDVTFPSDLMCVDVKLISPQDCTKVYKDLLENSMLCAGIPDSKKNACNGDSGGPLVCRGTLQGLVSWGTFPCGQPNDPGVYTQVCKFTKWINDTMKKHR
PP5 inh confirm: PP5 phosphatase inhibitors, confirmation, biochemical, fluorescence, human. AID 2331, 2010. shares compounds with PP5 primary. actives 22% (n = 460). Purified PP5, fluorogenic phosphatase substrate. inhibition, % at 6.7 µM; in the data active = inhibition above about 9.5%
PP1 inh counter: PP1 phosphatase inhibitors, counter-screen for PP5 inhibitor project, biochemical, fluorescence, triplicate; shares compounds with PP5 primary; PP1 enzyme, fluorescent phosphatase substrate; inhibition, % at 6.7 µM; actives 4% (n = 460); in the data active = inhibition above about 16%
* = called active by the depositor; . = not tested or not shown.

SMILES	PP5 primary	PP1 counter	GASC-1 inh	NR1D1 modulator	PG9 binder	KLK7 zymogen act	PP5 inh confirm	PP1 inh counter
COC(=O)C(CN)CN1C(=O)c2ccccc2C1=O (stereo not drawn)	.	.	.	7	.	0	.	.
Cc1oc2ncnc(N)c2c1C	2	8	-1	3	0	0	.	.
COc1cccc(NC(=O)C2C3C=CC(O3)C2C(=O)O)c1 (stereo not drawn)	24*	5	0	-2	-4	-1	2	18*
Cc1ccc(-c2ccc(/C=N\n3cnnc3)o2)c(Br)c1	11*	5	12	4	0	0	-3	-2
CCOC(=O)[C@@]12CCCC3=C1N(CCC3)C(=O)[C@H]2CC(=O)N1CCCC1	.	.	.	3	.	0	.	.
COc1ccc(C(=O)Nc2ccc(S(=O)(=O)N3CCCCC3C)cc2)c(OC)c1OC (stereo not drawn)	11*	0	-10	-2	0	0	1	2
O=C(c1cc(-c2ccc(Cl)cc2)n(-c2ccc(Cl)cc2)n1)N1CCOCC1	13*	-1	32	0	1	1	-3	-1
C#CCN1C(=O)[C@]2(NCCc3c2[nH]c2ccc(OC)cc32)c2ccccc21	.	.	.	-3	.	-1	.	.
Cc1cc(NS(=O)(=O)c2ccc(Nc3nc(-c4ccc(C)c(C)c4)cs3)cc2)no1	11*	4	-33	0	0	0	5	9
COc1cccc(C(=O)N[C@H](C(=O)N2CCC[C@H]2C(=O)NCc2ccccc2)C(C)C)c1	.	.	.	-3	3	1	.	.
O=C(c1ccc(C(F)(F)F)cc1)c1c[nH]c(C(=O)NCCCn2ccnc2)c1	12*	-3	-4	2	-3	0	-2	-3
COC(=O)[C@]12C[C@H](CC(=O)N3CCN(C(=O)C4CC4)CC3)C(=O)N(Cc3ccc(Cl)cc3Cl)C1=C[C@H](C1CCCC1)O[C@@H]2C	.	.	.	2	.	1	.	.
CN(C)c1ccc(-c2sc(Nc3ccccc3)n[n+]2-c2ccc(F)cc2)cc1	2	-3	-8	1	-1	0	.	.
CN(C)[C@@H]1C(=O)C(C(=O)NCN2CCCC2)=C(O)[C@@]2(O)C(=O)C3=C(O)c4c(O)cccc4[C@@](C)(O)[C@H]3C[C@@H]12	.	.	.	-5	.	.	.	.
COc1ccc(C2=Nn3c(nnc3-c3ccncc3)SC2)cc1	12*	-3	-6	-6	0	0	-3	-3
CCCCNS(=O)(=O)c1ccc(NC(=O)C(Sc2ccccc2)c2ccccc2)cc1 (stereo not drawn)	10*	8	11	1	0	1	4	3
O=S(=O)(c1ccc(Br)s1)n1cccn1	12*	-3	-4	-3	-2	0	-3	-4
O=C(Nc1nc(-c2ccc(Cl)cc2Cl)cs1)c1ccc(OCC2CCCO2)cc1 (stereo not drawn)	-7	-4	11	-1	1	0	.	.
CC1(C)O[C@@H]2CC3C4C[C@H](F)C5=CC(=O)CC[C@]5(C)C4[C@@H](O)C[C@]3(C)[C@]2(C(=O)CO)O1 (stereo partly drawn)	.	.	.	-4	.	.	.	.
Cc1cc(C)c(S(=O)(=O)/N=C2/C=C(Sc3ncn[nH]3)C(=O)c3ccccc32)cc1C	11*	0	29	10	0	-4	32*	12
CCOC(=O)c1cnc2c(ccc3ccccc32)c1NCCCN(C)C	-1	-2	3	8	-1	-1	.	.
CCOc1ccc(C=Nn2c(-c3cccc(OC(C)C)c3)n[nH]c2=S)cc1	.	.	.	-2	.	-1	.	.
CCOC(=O)c1c(NC(=O)C2C3CCC(O3)C2C(=O)O)sc2c1CCC(CC)C2 (stereo not drawn)	14*	8	-3	0	0	0	2	4
NC(=O)c1ccc(NC(=O)COC(=O)c2n[nH]c3ccccc23)cc1	1	-4	0	-5	-2	0	.	.
O=C(Nc1ccc(F)c(Cl)c1)[C@@H]1O[C@H](CO)[C@H](O)[C@H](O)[C@H]1O	.	.	.	0	0	0	.	.
SMILES	PP5 primary	PP1 counter	GASC-1 inh	NR1D1 modulator	PG9 binder	KLK7 zymogen act	PP5 inh confirm	PP1 inh counter
O=C(Nc1ccc(C(F)(F)F)cc1)OC1CCC12CCC(c1ccccc1)CC2 (stereo not drawn)	.	.	.	-1	.	1	.	.
O=C(CC1C(=O)NCCN1C(=O)Nc1ccc(F)cc1)Nc1ccc(F)cc1 (stereo not drawn)	9.7*	2	-10	-3	0	0	-5	-1
O=C(c1cccc(C(=O)N2CCN(c3ncccn3)CC2)c1)N1CCN(c2ncccn2)CC1	0	-3	-3	2	1	0	.	.
O=C(N[C@@H](Cc1cccnc1)C(=O)N1CCC[C@H]1C(=O)NC1CCCC1)C1CC1	.	.	.	-4	-1	0	.	.
Cc1ccc(S(=O)(=O)N(CC(=O)N2CCN(c3ccc(F)cc3)CC2)C2CCCCC2)cc1	10*	0	2	-2	-1	0	-4	-3
COc1ccc(OC)c(C2=Nn3c(nnc3-c3cccc(OC(C)C)c3)SC2)c1	12*	3	4	7	-1	0	0	0
O=S(=O)(c1cccs1)N1CCCc2nc(-c3ccc(F)cc3)ccc21	.	.	.	0	1	0	.	.
OC(CN1CCCCC1)Cn1c2ccccc2c2ccccc21 (stereo not drawn)	3	0	-7	2	2	0	.	.
O=C(NCCc1c[nH]c2ccccc12)OCc1cn(-c2ccc(Cl)cc2)nn1	.	.	.	-5	.	1	.	.
CC(=O)c1ccc(NC(=O)C2C3C=CC(O3)C2C(=O)O)cc1 (stereo not drawn)	24*	4	-5	-2	0	0	3	8
Cc1oc2c(CN3CCCC3)c(O)ccc2c(=O)c1-c1ccccc1	-2	-2	-19	-1	.	.	.	.
O=C1C(=O)N(Cc2cccnc2)C(c2cccc([N+](=O)[O-])c2)/C1=C(\O)c1ccc2c(c1)OCCO2 (stereo not drawn)	-1	1	-3	0	0	0	.	.
CC1(C)C=Cc2c(ccc3c2OC[C@H](c2ccc(O)cc2O)C3)O1	9.6*	4	1	5	-2	1	8	5
CCCOC(=O)c1ccc(NC(=O)C2C3C=CC(O3)C2C(=O)O)cc1 (stereo not drawn)	21*	1	-4	6	0	0	0	0
C[C@]12C=CC(=O)C=C1CCC1C2[C@@H](O)C[C@@]2(C)C1CC[C@]2(O)C(=O)COC(=O)CCC(=O)O (stereo partly drawn)	.	.	.	0	.	.	.	.
